HT1080 IDH1KD tx – HT-1080 IDH1 knockdown cell toxicity (counter line) | Potency, µM (highest dose often 46.1 µM), most hits filed as cytotoxic | HT-1080 IDH1 knockdown viability, ATP luminescence, 48 h | AID 686971 | 360,000 tested, 2% active
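% activity derives from luminescence (CellTiter-Glo), normalised to DMSO and no-cell wells. HT-1080-IDH1KD cells, 750/well, had 48 h compound exposure at 37 °C.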
DT40 TDP1 CPT – DT40-hTDP1 cell growth loss with CPT; Potency, µM (series often up to 46.2 µM), actives largely listed as inhibitors; 420,000 tested, 12% active; chicken DT40 Tdp1-/-;hTDP1 cells + 20 nM CPT, ATP luminescence, 48 h; note: nearly all actives have a fitted effect of over 55% in size
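Cell growth measured by CellTiter-Glo luminescence after a minimum 48 h, 37 C compound exposure with 20 nM CPT in Tdp1-knockout DT40 cells stably expressing hTDP1, seeded 400/well; qHTS titration format.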
HT1080NT lethal – kills 2HG-producing HT-1080-NT fibrosarcoma cells; Potency, µM (top dose mostly 46.1 µM), hits mostly cytotoxic; HT-1080-NT fibrosarcoma viability, CellTiter-Glo ATP luminescence, 48 h; 360,000 tested, 1.6% active;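 note: NT is the 2HG producing partner of a matched IDH1 knockdown line; nearly all actives have a fitted effect of over 55% in size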
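A 48-hour cytotoxicity screen used HT-1080-NT cells plated 2 hours before compound delivery. ATP-based CellTiter-Glo luminescence measured viability, normalized to DMSO and no-cell controls.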
TDP1 cell noCPT – qHTS for Inhibitors of human tyrosyl-DNA phosphodiesterase 1 (TDP1): qHTS in cells in absence of CPT; DT40 Tdp1-/- hTDP1 cells, no CPT, ATP luminescence, 48 h; Potency, µM (titrated, usually from 46.2 µM), most hits filed as inhibitors; 420,000 tested, 15% active; note: nearly all actives have a fitted effect of over 55% in size
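Compound effects on proliferation are scored in DT40 Tdp1-/-;hTDP1 cells in the absence of CPT. ATP levels (CellTiter-Glo luminescence) are recorded after a ≥48 hr, 37 °C incubation.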
IL-1B inflam inh – blocks inflammasome-driven IL-1 beta release; THP-1 LPS/ATP IL-1B secretion, AlphaLISA, 16 h; stronger effect = lower value; 360,000 tested, 4.7% active; AID 743279; activity change, % at 57.5 µM; in the data active = activity change below about -50%; inconclusive = mostly about -30% to -49%
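THP-1 cells pretreated 1 hr with compounds (up to 57.5 uM final), then stimulated with LPS (250 ng/mL final) plus ATP (1.25 mM final); secreted IL-1B measured by AlphaLISA after 16 hr, decreased signal indicating inhibition.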
Numbers stand for hits; – = inactive; ? = inconclusive; · = no result given; [ ] = remark or other dose. An excerpt weighted towards active compounds, which were near 19% of everything screened. Unless noted, calls come from the whole dose curve; as a rule, active = well fitted curve in the direction sought with a large enough effect; inconclusive = small, poorly fitted or top-dose-only effect, or another doubt; inactive = no such curve, though single readings can be large; an effect the other way counts as inactive or inconclusive.

SMILES	HT1080 IDH1KD tx	DT40 TDP1 CPT	HT1080NT lethal	TDP1 cell noCPT	IL-1B inflam inh
OCCC1CN(Cc2cccn2-c2ccccn2)CCN1Cc1ccccc1 (centres undefined)	–	–	–	–	–
COc1cc(C(=O)NC(=S)Nc2ccccc2N2CCOCC2)cc(OC)c1OC	–	18µM	–	12µM	–
N#C/C(=C/C1=C(N2CCOCC2)C(=C/c2ccccc2)/CC1)C(=O)Nc1ccccc1F	–	13µM	–	16µM	–
C[C@H](NC(=O)c1nc[nH]c1C(=O)N[C@@H](C)C(=O)OC(C)(C)C)C(=O)OCc1ccccc1	–	–	–	–	–
CCOc1ccccc1NC(=O)C1COc2ccccc2O1 (centres undefined)	–	–	–	?	–
CCOc1ccc(C2C(C#N)=C(C)NC3=C2C(=O)c2ccccc23)cc1 (centres undefined)	–	21µM	–	15µM	–
CCn1c2ccccc2c2cc(NC(=O)CN3CCCC3)ccc21	?	–	–	–	-69.4
Cc1ccc(N2CC(c3nc4ccccc4n3C)CC2=O)cc1C (centres undefined)	–	–	–	?	–
COc1ccc(C(=O)OCC(=O)N2c3ccccc3CC2C)cc1S(=O)(=O)N1CCOCC1 (centres undefined)	–	–	–	–	–
COc1ccc(CCNc2oc(COc3ccc(Cl)cc3)nc2C#N)cc1OC	·	13µM	·	12µM	·
C(=C\c1ccccn1)/c1ccccc1	·	–	·	–	·
Nn1cc(-c2ccccc2)nc1SCC(=O)N1CCN(S(=O)(=O)c2ccc(Cl)cc2)CC1	–	–	–	–	–
COc1cc(CNC[C@H]2O[C@@H](n3cc(C)c(=O)[nH]c3=O)C[C@@H]2O)ccc1OCc1cccc(Cl)c1	–	–	–	–	–
CN(CC(=O)Nc1cccc(F)c1)CC(=O)N1CCCCC1	–	–	–	–	–
Cn1c(SCc2ccc(Br)cc2)nc2c(c1=O)SCC2	–	18µM	–	16µM	–
CCC(=O)N1c2ccc(S(=O)(=O)CCC(=O)NCc3cccc(OC)c3)cc2CC1C (centres undefined)	·	–	·	–	·
CC1(C(=O)NCc2ccccc2)CSCC(=O)N1Cc1cccs1 (centres undefined)	–	?	–	?	–
Cc1cc(NCCN2CCOCC2)c2ccc3ccccc3c2n1	?	?	?	?	-82
CC(C)N1CCC(C)(C(=O)Nc2ccccc2Oc2ccccc2)C1 (centres undefined)	–	–	–	–	–
CCOC(=O)C1(CCOc2ccccc2)CCN(Cc2cc(OC)ccc2OC)CC1	–	?	–	15µM	–
O=C(COc1ccc(Cl)cc1Cl)NNC(=S)NC(=O)c1ccco1	?	?	–	?	·
Cc1onc(-c2ccccc2)c1C(=O)NC(=S)NNC(=O)c1ccco1	?	?	–	16µM	–
CCn1c(N2CCN(C(=O)/C=C/c3ccccc3)CC2)nc2ccccc21	–	–	–	?	–
CCOC(=O)/C(=C\c1ccc([N+](=O)[O-])o1)NC(=O)c1ccccc1	?	23µM	?	18µM	–
O=c1nc(N/N=C/c2ccccn2)cn[nH]1	?	5.2µM	?	5.2µM	–
CC(=O)c1ccc(N(CC(=O)NCCc2ccccc2)C(=O)c2csnn2)cc1	–	–	–	–	–
O=C(CCN1CCN(C(c2ccccc2)c2ccccc2)CC1)N/N=C/c1ccc(O)cc1	–	?	–	?	–
CC(C)C(=O)N1CCC2(CC1)Oc1ccc(Cl)cc1C(=O)C21CC(c2ccccc2)=NO1 (centres undefined)	–	?	–	?	?
Cc1ccc(OCCn2cc(/C=C(\C#N)C(=O)NCC3CCCO3)c3ccccc32)cc1C (centres undefined)	–	13µM	–	7.3µM	–
CCN(CC)C(=O)Cn1c(SCCOc2ccc(Cl)cc2)nc2ccccc21	·	?	·	20.6µM	·

High-throughput results deposited in PubChem by National Center for Advancing Translational Sciences (NCATS).
